Screening data from PubChem.
Most compounds without a hit are left out; they make up all but 31% or so of the library.
CYP2C9 activ: activators of human CYP2C9; P11712; AID 1024; actives 1.4% (n = 96,000); activation factor at 5 µM; recombinant CYP2C9, luciferin-H conversion, luminescence; stronger effect = higher value; factor 1 = untreated enzyme, 0 = blocked;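 active = activation factor of 2 or more for CYP2C9 at a 5 µM dose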;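 note: 0 = sulfaphenazole-blocked wells and 1 = vehicle-only wells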
Target sequence (P11712 whole entry, looked up): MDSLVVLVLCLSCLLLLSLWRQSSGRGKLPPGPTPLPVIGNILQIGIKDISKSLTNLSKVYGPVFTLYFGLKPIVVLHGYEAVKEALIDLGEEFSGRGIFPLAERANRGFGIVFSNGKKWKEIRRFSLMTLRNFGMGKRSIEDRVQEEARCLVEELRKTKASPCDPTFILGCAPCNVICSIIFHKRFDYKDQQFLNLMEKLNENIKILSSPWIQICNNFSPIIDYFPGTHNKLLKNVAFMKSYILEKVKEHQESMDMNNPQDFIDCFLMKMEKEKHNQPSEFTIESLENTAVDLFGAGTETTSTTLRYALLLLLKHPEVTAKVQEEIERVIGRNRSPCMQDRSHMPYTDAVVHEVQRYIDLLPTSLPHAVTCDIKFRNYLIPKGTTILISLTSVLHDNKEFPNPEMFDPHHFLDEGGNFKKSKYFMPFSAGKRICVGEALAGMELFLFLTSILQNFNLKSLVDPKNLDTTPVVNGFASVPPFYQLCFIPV
CYP2C9 inhib: blocks human cytochrome P450 2C9; P11712; actives 20% (n = 96,000); AID 777; CYP2C9 Supersomes, luciferin-H conversion, luminescence; inhibition, % at 5 µM;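 active = blocking of liver enzyme CYP2C9 beyond about 50% at 5 µM, limit read from the data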
CYP2C19 inhib: human CYP2C19 inhibition | inhibition, % at 5 µM | CYP2C19 Supersomes, luciferin-H EGE luminescence, 30 min | P33261 | actives 21% (n = 96,000);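 active = CYP2C19 inhibition above a set limit at 5 µM in the primary screen, cut at about 50% in these data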;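 note: plate controls were negative control wells for no effect and 2.5 mM tranylcypromine positive control for full effect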
CYP2C19 act: cytochrome P450 2C19 (human) activation; P33261; recombinant CYP2C19, luciferin-H EGE luminescence; stronger effect = higher value; 0 = fully inhibited enzyme, 1 = untreated enzyme; activation factor at 5 µM; 96,000 tested, under 10 active;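 active = activation factor of at least 2 at 5 µM in the primary screen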;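 note: 0 = wells with 2.5 mM tranylcypromine and 1 = vehicle-only wells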
* marks the source's active call; other numbers are inactive results; ! = not confirmed by another sample.

SMILES	CYP2C9 activ	CYP2C9 inhib	CYP2C19 inhib	CYP2C19 act
CSC1=NP(=S)(SC)N2CCCC2=C1C#N (centres undefined)	0.8	24	47	0.5
COc1ccccc1N1CCN(Cc2ccc(Cl)cc2Cl)CC1	0.8	23	56*	0.4
CC(C)(C)OC(=O)c1c(N)n(Cc2ccco2)c2nc3ccccc3nc12	0.2	84*	52*	0.5
CC(Cc1ccccc1Sc1ccccc1O)N(C)C (centres undefined)	0.8	21	61*	0.4
CN1C(=O)C(=Cc2ccccc2Oc2ccc(Cl)c(F)c2)C(=O)N(C)C1=O	0.4	57*	7	0.9
CC1(c2ccccc2)NCCN2C(=O)CSC21 (centres undefined)	1.1	-12	11	0.9
NC12CN3CN(CN(C3)C1)C2 (tested in a mixture with another compound)	2*	-97	5	1
OC1(c2ccc(F)cc2)CC2CCC(C1)N2Cc1nnnn1C1CCCCC1 (centres undefined)	0.6	43	50*	0.5
CSCCC(N=Cc1c(O)n(-c2ccc(F)cc2)c(=O)[nH]c1=O)C(=O)OC(C)(C)C (centres undefined)	1	0	-12	1.1
O=C(CN1C(=O)CN=C(c2ccccc2Cl)c2cc(Cl)ccc21)NCc1ccco1	0.7	28	24	0.8
COc1ccc(CN2CCCCC2c2cccnc2)cc1C (centres undefined)	0.9	15	80*	0.2
COc1cc(OC)c(OC)cc1CNC(C)C(O)c1ccccc1 (centres undefined)	1.2	-16	67*	0.3
CCOc1ccc(-n2c(O)c(C=Nc3ccc(N4CCOCC4)cc3)c(=O)[nH]c2=O)cc1	1	-1	-2	1
CCC(C)NC(=O)c1c(N)n(Cc2ccc3c(c2)OCO3)c2nc3ccccc3nc12 (centres undefined)	0.3	67*	9	0.9
CCC(C)NC(=O)c1c(N)n(CCCOC)c2nc3ccccc3nc12 (centres undefined)	0.1	88*	69*	0.3
CN1C(=O)N(C)C(=O)C2(Cc3ccccc3N3CCOCC32)C1=O (centres undefined)	1	-2	98*	0
CC#CP(=O)(OCC)C(O)(c1ccccc1)C(F)(F)F (centres undefined)	1	-5	1	1
O=C1c2ccccc2C(=O)N1Cc1nc2ccccc2c(=O)n1-c1ccccn1	0.7	26	21	0.8
CCOC(=O)N(CC)c1ccc(C(O)(C(=O)OC)C(F)(F)F)cc1 (centres undefined)	0.7	34	64*	0.4
Clc1ccccc1CN1CCN(c2ccccc2Cl)CC1	0.9	14	44	0.6
O=C(COc1ccccc1)N1CCN(CC(O)COc2ccccc2)CC1 (centres undefined)	0.8	16	19	0.8
Clc1ccc2c(c1)C(c1ccccc1Cl)=NCc1nnc(N3CCN(CCSc4ccccc4)CC3)n1-2	0.3	68*	8	0.9
C[C@]12CCC(=O)C=C1CCC1C2CC[C@@]2(C)C1CC[C@@]2(O)CC#N (some centres undefined)	1.2	-16	-4	1
Cc1cccc(N2CCc3c2nc2ccccc2c3N)c1	0.9	65*!	77*!	0.7
CCOP(=O)(OCC)C(NC(C)=O)C(Cl)(Cl)Cl (centres undefined)	0.6	38	14	0.9
SMILES	CYP2C9 activ	CYP2C9 inhib	CYP2C19 inhib	CYP2C19 act
CCCN(CC#CCOc1ccc(OC)cc1)CCC	0.8	15	19	0.8
N#Cc1ccc(N2CCNCC2)c(F)c1	1.1	-8	-2	1
Fc1ccccc1N1CCN(Cc2c(F)cccc2F)CC1	0.4	63*	100*	0
COc1ccc(OC(=O)N(C)C)c(CN(C)C)c1	1	4	-12	1.1
COCCCn1c(N)c(C(=O)Nc2sc3c(c2C(=O)OC)CCCC3)c2nc3ccccc3nc21	0.9	12	4	1
O=C(O)C(O)(c1ccccc1)C1CCCC1 (centres undefined)	0.8	24	3	1
COc1ccc(CN2CCN(c3ccccc3F)CC2)cc1O	0.9	8	74*	0.3
COCCCn1c(N)c(C(=O)OC(C)COC)c2nc3ccccc3nc21 (centres undefined)	0.4	59*	31	0.7
Cn1ncnc2c(=O)n(C)c(=O)nc1-2	0.2	80*	95*	0.1
CCN(CC)C(=O)c1ccc(N2C(=O)C3CC=C(Cl)CC3C2=O)cc1 (centres undefined)	0.9	5	-3	1
